Results filed as inconclusive are left out. Entries that show only a call come without a potency. A number with no mark means an inactive call. Activity calls are given as the source filed them. The call rests on the fitted dose curve; in most records, active means well fitted cell-killing curve with a large enough effect; inconclusive means small, poorly fitted or top-dose-only effect, or effect the other way; inactive means flat fitted curve, though single readings scatter.
Legend:
Experiment in all cases: Primary qHTS to identify gynecologic anti-cancer compounds using libraries of approved drugs and bioactive compounds (AID 1345084); further: nearly all actives have a fitted effect of over 55% in size
C33A = conditions: Gynecologic cancer cell panel viability, ATPlite luminescence, 48 h; series mostly up to 57.5 µM
Procedure, shortened: (§1)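 48 h compound exposure at 37 C, 5% CO2; five-point qHTS. ATPlite luminescence readout of cell ATP.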

CAOV3 = conditions: Gynecologic cancer cell panel viability, ATPlite luminescence, 48 h; series mostly up to 57.5 µM
Procedure, shortened: as §1

Es-2 = conditions: Gynecologic cancer cell panel viability, ATPlite luminescence, 48 h; series mostly up to 57.5 µM
Procedure, shortened: as §1

OV90 = conditions: Gynecologic cancer cell panel viability, ATPlite luminescence, 48 h; series mostly up to 57.5 µM
Procedure, shortened: as §1

CASKI = conditions: Gynecologic cancer cell panel viability, ATPlite luminescence, 48 h; series mostly up to 57.5 µM
Procedure, shortened: as §1

HeLa = conditions: Gynecologic cancer cell panel viability, ATPlite luminescence, 48 h; series mostly up to 57.5 µM
Procedure, shortened: as §1

Hek293T = conditions: Gynecologic cancer cell panel viability, ATPlite luminescence, 48 h, control line for the selectivity index; series mostly up to 57.5 µM
Procedure, shortened: as §1

JEG-3 = conditions: Gynecologic cancer cell panel viability, ATPlite luminescence, 48 h; series mostly up to 57.5 µM
Procedure, shortened: as §1

PA-1 = conditions: Gynecologic cancer cell panel viability, ATPlite luminescence, 48 h; series mostly up to 57.5 µM
Procedure, shortened: as §1
Potency means the concentration at half of the fitted maximal effect.

Compound | Potency (C33A) | Potency (CAOV3) | Potency (Es-2) | Potency (OV90) | Potency (CASKI) | Potency (HeLa) | Potency (Hek293T) | Potency (JEG-3) | Potency (PA-1) | activity change, negative = cytotoxicity (C33A) | activity change, negative = cytotoxicity (CASKI) | activity change, negative = cytotoxicity (Es-2) | activity change, negative = cytotoxicity (HeLa)
COC1=CC(=O)C[C@@H](C)[C@@]12Oc1c(Cl)c(OC)cc(OC)c1C2=O | inactive | inactive | inactive | inactive | – | – | – | – | – | – | – | – | –
COc1ccc2c(c1)C(C(=O)N(Cc1ccc(N(C)C)cc1)c1ccc(C(C)C)cc1)CCC2 (configuration not stated) | inactive | – | inactive | inactive | inactive | inactive | inactive | inactive | inactive | – | – | – | –
C=CC(=O)N1CCN(C(=O)CNc2cc(-c3ccccc3Cl)c(Cl)cc2OC)CC1 | inactive | – | inactive | inactive | inactive | inactive | inactive | inactive | inactive | – | – | – | –
CCO[C@H]1CN(C2CCC(O)(c3ccc4c(c3)OCO4)CC2)C[C@@H]1NC(=O)CNC(=O)c1cccc(C(F)(F)F)c1 (some centres not stated) | inactive | – | inactive | inactive | inactive | inactive | inactive | inactive | inactive | – | – | – | –
COc1ccc(NC(=O)c2ccc(-c3ccc(-c4nnc(C)o4)cc3C)cc2)cc1N1CCN(C)CC1 | inactive | – | inactive | inactive | inactive | inactive | inactive | inactive | – | – | – | – | –
Cc1cc(N2CCOCC2)ccc1Nc1nc(NC2CCCCC2)c2[nH]cnc2n1 | inactive | – | inactive | inactive | inactive | inactive | inactive | inactive | – | – | – | – | –
CN(C)CCN(Cc1ccccc1)C(=O)c1cc(-c2ccc(F)cc2)n2nc(C(C)(C)C)cc2n1 | inactive | – | inactive | – | inactive | inactive | inactive | inactive | – | – | – | – | –
COc1cc2nc(N3CCN(C(=O)c4ccco4)C4CCCCC43)nc(N)c2cc1OC (configuration not stated) | inactive | – | inactive | inactive | inactive | inactive | inactive | inactive | – | – | – | – | –
Cn1ncc(Cl)c1-c1cc(C(=O)N[C@H](CN)Cc2cccc(F)c2)sc1Cl | 11200 nM (active) | inactive | – | – | – | – | 2820 nM (active) | – | 25100 nM (active) | – | – | – | –
COc1ccc(C(=O)O[C@H]2C=COC=C3C=C4C(=O)N(C)C(=S)C(=O)N4[C@@H]32)cc1Oc1cc(C=O)ccc1O | inactive | – | inactive | inactive | inactive | inactive | inactive | inactive | – | – | – | – | –
O=C(Nc1ccc(-n2nc(C(F)(F)F)cc2C(F)(F)F)cc1)c1ccncc1F | inactive | – | inactive | inactive | inactive | inactive | inactive | inactive | – | – | – | – | –
C[C@H](Oc1cc(-c2cnn(C3CCNCC3)c2)cnc1N)c1c(Cl)ccc(F)c1Cl | inactive | – | inactive | – | inactive | inactive | inactive | inactive | – | – | – | – | –
CC(=O)CC(=O)Nc1ccc(Cl)c(C(F)(F)F)c1 | inactive | – | inactive | inactive | inactive | inactive | inactive | inactive | inactive | – | – | – | –
NC(=O)c1cnc(N[C@@H]2CCCC[C@H]2N)nc1Nc1cccc(-n2nccn2)c1 | inactive | – | inactive | – | inactive | inactive | inactive | inactive | – | – | – | – | –
Cc1[nH]c(/C=C2\C(=O)Nc3cc(-c4ccccc4)ccc32)c(C)c1CCC(=O)O | inactive | inactive | – | inactive | – | – | – | inactive | – | – | – | – | –
CCCc1cc(C)[nH]c(=O)c1CNC(=O)c1cc(-c2ccc(N3CCN(C(C)C)CC3)nc2)cc2c1cnn2C(C)C | inactive | – | inactive | – | inactive | inactive | inactive | – | – | – | – | – | –
CC(C)NCCCn1c(Sc2cc3c(cc2I)OCO3)nc2c(N)ncnc21 | 1580 nM (active) | 1580 nM (active) | – | 398 nM (active) | – | inactive | – | – | – | – | – | – | –
CN(C)c1cccc(Oc2cnc(Nc3cccc(O)c3)nc2)c1 | inactive | inactive | – | inactive | – | inactive | inactive | inactive | inactive | – | – | – | –
Cc1ccc(NC(=O)N2CCN(c3nc(N)nc4sc(-c5cccnc5)nc34)CC2)cc1 | inactive | – | inactive | inactive | inactive | inactive | inactive | inactive | – | – | – | – | –
Cn1ncc(Cl)c1-c1cc(C(=O)N[C@H](CN)Cc2ccc(F)c(F)c2)sc1Cl | 5620 nM (active) | inactive | inactive | – | – | inactive | – | inactive | inactive | – | – | – | –
Cc1nc2c(C(F)(F)F)cccc2nc1-c1ccc(-c2cccc(S(C)(=O)=O)c2)cc1 | inactive | – | inactive | inactive | inactive | inactive | inactive | inactive | inactive | – | – | – | –

Compound | Potency (C33A) | Potency (CAOV3) | Potency (Es-2) | Potency (OV90) | Potency (CASKI) | Potency (HeLa) | Potency (Hek293T) | Potency (JEG-3) | Potency (PA-1) | activity change, negative = cytotoxicity (C33A) | activity change, negative = cytotoxicity (CASKI) | activity change, negative = cytotoxicity (Es-2) | activity change, negative = cytotoxicity (HeLa)
CN1CCC(NC(=O)c2cc(-c3c(O)cc(O)cc3Oc3ccc([N+](=O)[O-])cc3)on2)CC1 | 708 nM (active) | 398 nM (active) | – | – | – | inactive | 1000 nM (active) | – | 794 nM (active) | – | – | – | –
CC(C)CCCCC(=O)N[C@@H](CO)C(=O)N[C@@H](CC(C)C)C(=O)[C@@]1(CO)CO1 | inactive | – | inactive | inactive | inactive | inactive | inactive | inactive | – | – | – | – | –
C/C=C(/C)C(=O)O[C@H]1[C@H](OC(=O)/C(C)=C\C)[C@@]23C(CC1(C)C)[C@]1(CCC4[C@@]5(C)CC[C@H](O[C@@H]6O[C@H](C(=O)O)[C@@H](O)[C@H](O[C@@H]7O[C@H](CO)[C@H](O)[C@H](O)[C@H]7O[C@@H]7O[C@@H](C)[C@H](O)[C@@H](O)[C@H]7O[C@@H]7OC[C@@H](O)[C@H](O)[C@H]7O)[C@H]6O[C@@H]6O[C@H](CO)[C@H](O)[C@H](O)[C@H]6O)C(C)(C)C5CC[C@@]4(C)[C@]1(C)C[C@H]2O)O[C@H]3O (some centres not stated) | – | – | – | – | – | – | – | – | – | -26.4% [at 6.55 µM] | -8.52% [at 6.55 µM] | 0.581% [at 6.55 µM] | 16.8% [at 6.55 µM]
O=C(Nc1nc2cc(C(F)(F)F)cc(NC3CC3)n2n1)c1cccnc1 | inactive | inactive | – | inactive | – | 12600 nM (active) | – | 10000 nM (active) | 7080 nM (active) | – | – | – | –
COc1cc(N2CCOCC2)ccc1NC(=O)c1csc(-c2cccnc2)n1 | inactive | – | inactive | – | inactive | inactive | inactive | inactive | – | – | – | – | –
Cn1ncnc1[C@H]1c2n[nH]c(=O)c3cc(F)cc(c23)N[C@@H]1c1ccc(F)cc1 | inactive | inactive | – | inactive | – | inactive | inactive | – | 1000 nM (active) | – | – | – | –
Cc1cc(C(C)Nc2ccccc2C(=O)O)c2nc(N3CCOCC3)cc(=O)n2c1 (configuration not stated) | inactive | inactive | inactive | inactive | – | inactive | – | – | – | – | – | – | –
Cc1cc(C)c(-n2cc(C)c3c(Cl)nc(C)nc32)c(C)c1 | inactive | – | inactive | inactive | inactive | inactive | inactive | inactive | inactive | – | – | – | –
COC1CC(=O)C23C(=O)NC(Cc4c[nH]c5ccccc45)C2C(C)C2(C)OC2C3/C=C/CC(C)CC1O (configuration not stated) | inactive | inactive | inactive | inactive | – | – | inactive | – | – | – | – | – | –
COc1cc2c(c(OC)c1CC=C(C)C)C[C@H](c1ccc(O)c(CC=C(C)C)c1O)CO2 | inactive | – | inactive | inactive | inactive | inactive | inactive | inactive | inactive | – | – | – | –
Nc1cccc(CNC(=O)c2ccc(Oc3ccc(OCc4cccc(F)c4)cc3)nc2)c1 | inactive | – | inactive | inactive | inactive | inactive | inactive | inactive | inactive | – | – | – | –
O=C(NCCN1CCN(c2cccc3ccc(O)cc23)CC1)c1ccc(F)cc1 | inactive | – | inactive | inactive | inactive | inactive | inactive | inactive | inactive | – | – | – | –
O=c1[nH]c2cccc(N3CCN(Cc4ccc(-c5ccccc5)cc4)CC3)c2o1 | inactive | – | inactive | inactive | inactive | inactive | inactive | inactive | inactive | – | – | – | –
CC(=O)O[C@H]1C[C@H](OC(C)=O)[C@]2(C)[C@H](CC[C@@]34O[C@@H]3C3=C(C)C(=O)O[C@@H]3C[C@H]42)C1(C)C | inactive | – | inactive | inactive | inactive | inactive | inactive | inactive | inactive | – | – | – | –
C=C1CC[C@@H]2[C@](C)(CO)[C@H](O)CC[C@@]2(C)[C@@H]1/C=C/C1=CCOC1=O | inactive | – | inactive | inactive | inactive | inactive | inactive | inactive | inactive | – | – | – | –
CC(=O)O[C@@H]1C2=C(O)C(=O)[C@](C)(OC(C)=O)C(=O)C2=CO[C@@]12O[C@@H](C)CC[C@H]2OC(C)=O | inactive | – | inactive | inactive | inactive | inactive | inactive | inactive | inactive | – | – | – | –
CC1(C)CN(C(=O)c2ccc(-c3cccc4nc(NC(=O)C5CC5)nn34)cc2)C1 | inactive | – | inactive | inactive | inactive | inactive | inactive | inactive | inactive | – | – | – | –
CC/C(C)=C/C(=O)OC1C(OC2(C)CCC3C(C4C(C)CCC42)C3(C)C)OC(C)C(O)C1O (configuration not stated) | inactive | – | inactive | inactive | inactive | inactive | inactive | inactive | inactive | – | – | – | –
CC1CCC(=O)CC(SCC(O)C(=O)O)CCC(=O)O1 (configuration not stated) | inactive | – | inactive | inactive | inactive | inactive | inactive | inactive | inactive | – | – | – | –
C=C1CCC[C@]2(C)CC/C(=C(/CO)C(=O)OC)C[C@@H]12 | inactive | – | inactive | inactive | inactive | inactive | inactive | inactive | inactive | – | – | – | –
COc1ccc(NC(=O)c2ccc(C(=N)N(C)C)cc2)c(C(=O)Nc2ccc(Cl)cn2)c1 | inactive | – | inactive | inactive | inactive | inactive | inactive | inactive | inactive | – | – | – | –
